Measurements reported in PubChem BioAssay AID1159580 (chemical genetic matrix, 2015).
Where “and” joins values, the source holds several entries; their conditions need not be identical. Identical values can stand only once. Hit rate of the full screen: of about 5,500 compounds, about 2,000 (36%) were called active. Not shown: some 18% with an inconclusive outcome. No stated cut-off is given here; in the data, active means normalized growth mostly below about 0.91 (no sharp cut-off); inconclusive means no clear call, values can overlap the other calls; inactive means mostly above about 0.92. The list shows a part of the results.

Assay: chemical genetic growth profiling, strain panel (AID 1159580);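 further: tested at 20 µM; growth read once vehicle control cultures reached saturation at 30 °C; 1 = growth at the plate median or of vehicle wells; lower values mean less growth of the strain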
Details: S. cerevisiae deletion strains, growth OD

Measured: normalized growth

NS(=O)(=O)c1cc2c(cc1Cl)NCNS2(=O)=O
inactive: locus YAL013W, strain DEP1, hits give low values 1.01 | locus YAL021C, strain ccr4, hits give low values 1 | locus YAL026C, strain drs2, hits give low values 1.01 | locus YAL030W, strain snc1, hits give low values 1 | locus YAL040C, strain CLN3, hits give low values 1.01 | locus YBL061C, strain skt5, hits give low values 0.995 | locus YBR009C, strain hhf1, hits give low values 0.996 | locus YBR021W, strain FUR4, hits give low values 0.994 | locus YBR023C, strain chs3, hits give low values 0.984 | locus YBR171W, strain sec66, hits give low values 0.997 | locus YBR229C, strain ROT2, hits give low values 1 | locus YBR231C, strain swc5, hits give low values 0.976 | locus YBR279W, strain paf1, hits give low values 0.999 | locus YCL011C, strain gbp2, hits give low values 1 | locus YCL016C, strain dcc1, hits give low values 0.971 | locus YCL029C, strain bik1, hits give low values 0.996 | locus YCL061C, strain MRC1 (second series), hits give low values 1.01 | locus YCL061C, strain MRC1, hits give low values 0.999 | locus YCL069W, strain vba3, hits give low values 0.993 | locus YCR088W, strain abp1, hits give low values 0.995 | locus YDL005C, strain med2, hits give low values 0.984 | locus YDL035C, strain GPR1, hits give low values 1.02 | locus YDL040C, strain nat1, hits give low values 1 | locus YDL074C, strain BRE1, hits give low values 0.989 | locus YDL101C, strain DUN1, hits give low values 1.01 | locus YDL134C, strain PPH21, hits give low values 1.01 | locus YDL185W, strain tfp1, hits give low values 0.998 | locus YDL192W, strain arf1, hits give low values 0.999 | locus YDR001C, strain nth1, hits give low values 0.996 | locus YDR069C, strain doa4, hits give low values 1.03 | locus YDR101C, strain arx1, hits give low values 1.03 | locus YDR137W, strain rgp1, hits give low values 0.97 | locus YDR159W, strain sac3, hits give low values 1 | locus YDR162C, strain NBP2, hits give low values 1.01 | locus YDR195W, strain ref2 0.982 | locus YDR297W, strain sur2, hits give low values 1 | locus YDR318W, strain mcm21, hits give low values 0.991 | locus YDR334W, strain swr1, hits give low values 1 | locus YDR335W, strain msn5, hits give low values 1 | locus YDR363W, strain ESC2, hits give low values 1.02 | locus YDR388W, hits give low values 0.993 | locus YDR392W, strain spt3, hits give low values 0.962 | locus YDR502C, strain sam2, hits give low values 0.994 | locus YEL003W, strain gim4, hits give low values 1.01 | locus YEL037C, strain rad23, hits give low values 0.992 | locus YEL061C, strain CIN8 (second series), hits give low values 0.991 | locus YEL061C, strain CIN8, hits give low values 1 | locus YER002W, strain NOP16, hits give low values 0.996 | locus YER015W, strain faa2, hits give low values 0.983 | locus YER016W, strain bim1, hits give low values 1.01 | locus YER110C, hits give low values 0.998 | locus YER111C, strain swi4, hits give low values 0.992 | locus YER155C, strain BEM2 (second series), hits give low values 1.02 | locus YER155C, strain BEM2, hits give low values 1.01 | locus YER167W, strain BCK2, hits give low values 1 | locus YFR010W, strain ubp6, hits give low values 1 | locus YGL078C, strain dbp3, hits give low values 0.997 | locus YGL086W, strain mad1, hits give low values 0.999 | locus YGL167C, strain pmr1, hits give low values 1 | locus YGL173C, strain kem1, hits give low values 0.996 | locus YGL227W, strain vid30, hits give low values 0.996 | locus YGL240W, strain doc1, hits give low values 1 | locus YGL248W, strain PDE1, hits give low values 1 | locus YGL253W, strain hxk2, hits give low values 1 | locus YGR078C, strain PAC10, hits give low values 1.01 and 0.993 | locus YGR135W, strain pre9, hits give low values 0.984 | locus YGR229C, strain SMI1, hits give low values 1.01 | locus YGR252W, strain gcn5, hits give low values 0.969 | locus YHR013C, strain ard1, hits give low values 0.999 | locus YHR027C, strain rpn1, hits give low values 0.99 | locus YHR030C, strain SLT2, hits give low values 1.01 and 0.971 | locus YHR079C, strain IRE1 (second series), hits give low values 0.996 | locus YHR079C, strain IRE1, hits give low values 0.962 | locus YHR094C, strain hxt1, hits give low values 0.993 | locus YHR129C, strain ARP1, hits give low values 1 | locus YHR142W, strain chs7, hits give low values 0.994 | locus YHR200W, strain rpn10, hits give low values 1 | locus YIL066C, strain RNR3, hits give low values 1.01 | locus YIL073C, strain SPO22, hits give low values 1.01 | locus YIL125W, strain kgd1, hits give low values 0.996 | locus YIR030C, strain dcg1, hits give low values 1 | locus YJL092W, strain hpr5, hits give low values 1 | locus YJL095W, strain BCK1 (second series), hits give low values 1 | locus YJL095W, strain BCK1, hits give low values 1.01 and 0.976 | locus YJL115W, strain asf1, hits give low values 1.01 | locus YJL129C, strain trk1, hits give low values 1 | locus YJL134W, strain LCB3, hits give low values 1.01 | locus YJL154C, strain vps35, hits give low values 0.995 | locus YJL164C, strain tpk1, hits give low values 0.995 | locus YJL166W, strain qcr8, hits give low values 0.999 | locus YJL168C, strain set2, hits give low values 0.993 | locus YJL187C, strain SWE1 (second series), hits give low values 1.01 | locus YJL187C, strain SWE1, hits give low values 0.998 | locus YJR043C, strain POL32, hits give low values 1.02 | locus YJR066W, strain TOR1, hits give low values 0.937 | locus YJR075W, strain HOC1, hits give low values 1.01 | locus YKL009W, strain mrt4, hits give low values 1.01 | locus YKL068W, hits give low values 1 | locus YKL085W, strain MDH1 (second series), hits give low values 0.994 | locus YKL085W, strain MDH1, hits give low values 0.994 | locus YKL160W, strain elf1, hits give low values 0.988 | locus YKL190W, strain CNB1, hits give low values 1.01 | locus YKR001C, strain vps1, hits give low values 1.01 | locus YKR026C, strain gcn3, hits give low values 0.997 | locus YKR091W, strain srl3, hits give low values 0.997 | locus YLL001W, strain dnm1, hits give low values 0.98 | locus YLL026W, hits give low values 1 | locus YLL041C, strain sdh2, hits give low values 0.997 | locus YLR027C, strain aat2, hits give low values 1.01 | locus YLR039C, strain RIC1, hits give low values 0.936 | locus YLR058C, strain SHM2, hits give low values 0.989 | locus YLR102C, strain apc9, hits give low values 0.993 | locus YLR113W, strain HOG1, hits give low values 0.989 | locus YLR221C, strain rsa3, hits give low values 0.963 | locus YLR258W, strain gsy2, hits give low values 0.996 | locus YLR262C, strain YPT6 (second series), hits give low values 0.992 | locus YLR262C, strain YPT6, hits give low values 1.01 | locus YLR268W, strain sec22, hits give low values 0.991 | locus YLR320W, strain mms22, hits give low values 0.998 | locus YLR330W, strain CHS5, hits give low values 1.01 | locus YLR342W, strain FKS1 (second series), hits give low values 1.02 | locus YLR342W, strain FKS1, hits give low values 1 | locus YLR357W, strain rsc2, hits give low values 1.01 | locus YLR370C, strain arc18, hits give low values 0.983 | locus YLR371W, strain rom2, hits give low values 1 | locus YLR384C, strain iki3, hits give low values 0.996 | locus YLR418C, strain cdc73, hits give low values 0.978 | locus YML016C, strain PPZ1, hits give low values 1.01 | locus YML032C, strain rad52, hits give low values 1 | locus YML120C, strain ndi1, hits give low values 0.978 | locus YML124C, strain tub3, hits give low values 0.999 | locus YMR058W, strain fet3, hits give low values 0.998 | locus YMR078C, strain ctf18, hits give low values 0.993 | locus YMR125W, strain sto1, hits give low values 1 | locus YMR129W, hits give low values 0.995 | locus YMR205C, strain PFK2, hits give low values 0.992 | locus YMR223W, strain ubp8, hits give low values 0.985 | locus YMR231W, strain pep5, hits give low values 0.996 | locus YMR263W, strain SAP30, hits give low values 1.01 | locus YMR307W, strain GAS1, hits give low values 0.999 | locus YNL067W, strain RPL9B, hits give low values 1.01 | locus YNL071W, strain lat1, hits give low values 1 | locus YNL128W, strain TEP1, hits give low values 1.02 | locus YNL153C, strain GIM3, hits give low values 1.01 and 1.02 | locus YNL175C, strain NOP13, hits give low values 1.02 | locus YNL183C, strain NPR1, hits give low values 0.956 | locus YNL197C, strain WHI3, hits give low values 1 | locus YNL209W, strain ssb2, hits give low values 0.998 | locus YNL224C, strain SQS1, hits give low values 0.996 | locus YNL233W, strain BNI4, hits give low values 1.01 | locus YNL248C, strain rpa49, hits give low values 1.01 | locus YNL250W, strain rad50, hits give low values 0.987 | locus YNL271C, strain bni1, hits give low values 0.991 | locus YNL298W, strain CLA4, hits give low values 1 | locus YNL307C, strain MCK1, hits give low values 0.999 | locus YNL322C, strain KRE1 (second series), hits give low values 0.993 | locus YNL322C, strain KRE1, hits give low values 1 and 1.01 | locus YNR049C, strain mso1, hits give low values 1 | locus YNR052C, strain pop2, hits give low values 0.999 | locus YOL006C, strain TOP1, hits give low values 1.03 | locus YOL012C, strain htz1 0.74 | locus YOL147C, strain pex11, hits give low values 0.993 | locus YOR001W, strain rrp6, hits give low values 1.04 | locus YOR061W, strain CKA2, hits give low values 1 | locus YOR069W, strain VPS5, hits give low values 1.01 | locus YOR070C, strain gyp1, hits give low values 0.994 | locus YOR080W, strain dia2, hits give low values 1 | locus YOR083W, strain WHI5 (second series), hits give low values 0.981 | locus YOR083W, strain WHI5, hits give low values 0.988 | locus YOR106W, strain vam3, hits give low values 1.01 | locus YOR136W, strain idh2, hits give low values 0.997 | locus YOR144C, strain elg1, hits give low values 0.994 | locus YOR184W, strain ser1, hits give low values 0.994 | locus YOR231W, strain MKK1, hits give low values 0.972 | locus YOR265W, strain rbl2, hits give low values 0.997 | locus YOR270C, strain vph1, hits give low values 1.03 | locus YOR290C, strain snf2, hits give low values 0.956 | locus YOR316C, strain cot1, hits give low values 0.996 | locus YPL051W, strain arl3, hits give low values 1 | locus YPL055C, strain LGE1, hits give low values 1.02 | locus YPL078C, strain atp4, hits give low values 0.994 | locus YPL106C, strain sse1, hits give low values 0.979 | locus YPL240C, strain hsp82, hits give low values 1 | locus YPL241C, strain CIN2, hits give low values 1.01 | locus YPL256C, strain CLN2, hits give low values 0.986 | locus YPR119W, strain clb2, hits give low values 0.992 | locus YPR141C, strain kar3, hits give low values 1 | locus YPR163C, strain tif3, hits give low values 0.994 | locus YPR167C, strain met16, hits give low values 1 | strain wtn01, hits give low values 0.984
